NPR1 antag: Natriuretic polypeptide receptor (hNpr1) antagonism - Primary qHTS; HEK293 hNpr1 GloSensor cGMP, ANP-stimulated luminescence; 76,000 compounds, 1.6% hits; AID 1347048, 2019; Atrial natriuretic peptide receptor 1 (Homo sapiens), P16066; Potency, µM (highest dose often 46.3 µM), for the others: at the top dose activity change, negative = inhibition, most hits filed as inhibitors; calls by dose curve; further: nearly all actives have a fitted effect of over 60% in size
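Compound pre-incubated 30 min at room temperature on GloSensor-loaded HEK293 cells stably carrying hNpr1 and the pGS-40F cGMP biosensor. Stimulation uses hNppA at 0.1 nM final; luminescence is taken at baseline and 20 min post-agonist.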
SNCA viab count: GF-AFC viability counterscreen for inhibitors of alpha-synuclein gene (SNCA) expression; HEK-293-SNCA-luc viability, GF-AFC fluorescence, 24 h; Potency, µM (top dose mostly 57.1 µM), for the others: at the highest dose activity change, negative = cytotoxicity, hits mostly cytotoxic; 150,000 compounds, 0.12% hits;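 further: 0% = DMSO-treated cells and -100% = medium-only wells without cells; nearly all actives have a fitted effect of over 30% in size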
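HEK-293-SNCA-luc cells (1500/well) plated 24 h, then exposed 24 h to a dilution series; GF-AFC added 30 min at 37C, fluorescence 405/540 nm; normalised to medium-only and DMSO wells, Hill fit.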
Luciferase inh: Firefly luciferase inhibition profiling of diverse chemical library using quantitative high-throughput screening. AID 1347043, 2019. Potency, µM (doses to about 115 µM), hits mostly inhibitors. 76,000 compounds, 2.5% hits. purified P. pyralis luciferase, luminescence, biochemical; further: nearly all actives have a fitted effect of over 65% in size
Target sequence (P08659 whole entry, looked up): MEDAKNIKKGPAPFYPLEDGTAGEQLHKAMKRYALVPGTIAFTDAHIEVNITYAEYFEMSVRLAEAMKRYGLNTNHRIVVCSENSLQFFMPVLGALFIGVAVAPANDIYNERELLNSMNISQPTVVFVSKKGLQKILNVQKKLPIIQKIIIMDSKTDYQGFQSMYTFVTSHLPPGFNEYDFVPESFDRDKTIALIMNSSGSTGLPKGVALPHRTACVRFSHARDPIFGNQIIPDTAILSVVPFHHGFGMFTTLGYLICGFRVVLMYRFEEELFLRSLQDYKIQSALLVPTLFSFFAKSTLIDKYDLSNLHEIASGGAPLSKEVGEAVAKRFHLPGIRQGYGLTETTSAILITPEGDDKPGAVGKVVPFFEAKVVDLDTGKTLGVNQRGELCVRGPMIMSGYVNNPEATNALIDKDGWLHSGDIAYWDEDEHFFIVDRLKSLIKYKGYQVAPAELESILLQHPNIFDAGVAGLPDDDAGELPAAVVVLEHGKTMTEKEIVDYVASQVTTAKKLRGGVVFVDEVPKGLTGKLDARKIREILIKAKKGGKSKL
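Inhibitors were tested against purified firefly luciferase in a biochemical, low-substrate format (both substrates at 10uM) and luminescence measured with a CCD imager.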
HEK293 tox: Cytotoxic Profiling in HEK 293 Cell Line of Diverse Libraries Using Quantitative High-Throughput Screening. HEK 293 viability, ATP luminescence (CellTiter-Glo), 48-72 h. Potency, µM (titrated, usually from 115 µM), inactives show at the top dose activity change, negative = cytotoxicity, hits mostly inhibitors. 94,000 compounds, 6.6% hits. AID 1345083, 2018; further: nearly all actives have a fitted effect of over 60% in size
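Read-out: CellTiter-Glo ATP luminescence. Cells: HEK 293, 250 cells/well. Exposure: 48 or 72 hr, 37 degree Celsius.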
SNCA expr inh: Primary qHTS assay for inhibitors of alpha-synuclein gene (SNCA) expression; HEK-293 SNCA-luciferase knock-in, luminescence, 24 h; Potency, µM (highest dose often 57.2 µM), for inactives: top-dose activity change, negative = inhibition, usual class: inhibitors; 140,000 compounds, 0.17% hits;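 further: plate controls were DMSO cells for no effect and cell-free wells for full effect; nearly all actives have a fitted effect of over 45% in size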
NIH3T3 tox: Cytotoxic Profiling in NIH 3T3 Cell Line of Diverse Libraries Using Quantitative High-Throughput Screening; NIH 3T3 viability, CellTiter-Glo ATP luminescence, 48-72 h; Potency, µM (titrated, usually from 96.7 µM), for inactives: at the highest dose activity change, negative = cytotoxicity, hits mostly inhibitors; 94,000 compounds, 4.3% hits; AID 1345082, 2018; further: nearly all actives have a fitted effect of over 55% in size
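First NIH 3T3 cells are plated at 400 cells/well; next compound is pinned in; then plates incubate 48 or 72 hr at 37 °C; finally CellTiter-Glo is added and luminescence read after 10 min.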
An asterisk follows results filed as active; i = inactive; u = inconclusive; x = no result given; [ ] = dose if it differs, or a comment. Sampled rows, rich in hits. Any-hit rate of the full collection: about 7.4%. Unless noted, the call rests on the fitted dose curve; in most records, active means well fitted curve in the direction sought with a large enough effect; inconclusive means small, poorly fitted or top-dose-only effect, or another doubt; inactive means no such curve, though single readings can be large; an effect the other way counts as inactive or inconclusive. Unless noted, on the % scale 0 is the no-effect control and ±100 the full control effect; potency means the concentration at half of the fitted maximal effect.

SMILES	NPR1 antag	SNCA viab count	Luciferase inh	HEK293 tox	SNCA expr inh	NIH3T3 tox
O=C(Cc1ccc(F)cc1)NC1CCCN(c2ccc3nnc(C4CC4)n3n2)C1 (stereo unspecified)	x	x	x	-3%	x	-29%
CC(C)NC(=O)C[C@@H]1c2nc(NC(=O)c3ccc(C(C)(C)C)cc3)sc2C[C@@H]2[C@](C)(CO)[C@H](O)CC[C@]21C	5%	-10%	u	40µM*	15%	50µM*
NCc1cccc(-c2cc(F)cc(F)c2)c1	x	5%[87.6 µM]	x	u	-23%[87.6 µM]	89µM*
CN1C[C@@H](NC(=O)CCC(=O)O)C[C@H]1c1nc(-c2ccc3ccccc3c2)no1	1%[70.6 µM]	6%[87.6 µM]	32µM*	-6%[172 µM]	40%[87.6 µM]	-30%[174 µM]
O=C(NCCn1cccc1-c1nc(-c2ccc3c(c2)OCO3)no1)c1ccc(F)cc1	u	u	u	u	-7%	u
CC1CCCCC1Nc1ncnc2c1CN(C1CCCNCC1)C(=O)CN2C (stereo unspecified)	x	7%	x	-1%	7%	5%
Cc1cc(C)cc(-c2ccc(CN3CCCC(NC(=O)c4cccc(Cl)c4)C3)cc2)c1 (stereo unspecified)	x	8%[12.5 µM]	x	40µM*	-16%	u
CC1Oc2ccc(NC(=O)c3cccs3)cc2CN(Cc2ccccc2)C1=O (stereo unspecified)	-13%	11%	i	25µM*	7%	u
Cc1ccc(OCc2nc(C3CCCN3C(=O)Nc3ccccc3)no2)cc1 (stereo unspecified)	x	-2%	x	89µM*	24%	u
CN(C)C(=O)N1CCCN(c2ccc3nnc(C4CC4)n3n2)CC1	x	x	x	-14%[172 µM]	x	-26%[138 µM]
Cc1cnc(-c2ccncc2)n1CC1CN(Cc2cccnc2)C1	x	-2%	x	-3%	12%	-13%
Cc1ccccc1-c1cc2c(nc1-c1ccccc1)nc(C(=O)NCCN(C)C)n2C	u	-30%[87.6 µM]	i	35µM*	0%[87.6 µM]	25µM*
COC1CN(c2cccc(F)c2)C12CCN(S(=O)(=O)c1cccs1)CC2 (stereo unspecified)	x	-6%	x	18µM*	-16%	u
CC(=O)N1CCN(C(=O)CNC(=O)c2cccc(-c3ccsc3)c2)CC1	x	3%[12.5 µM]	x	i	12%	4%
Cn1ncc2c(C(=O)NCCc3cccc(F)c3)cc(-c3ccccc3C(F)(F)F)nc21	x	x	x	40µM*	x	u
CC1(c2ccccc2)N(Cc2ccc(O)cc2)C(=O)OC12CCN(Cc1cccnc1)CC2 (stereo unspecified)	-14%	-4%	i	-12%	23%	u
c1ccc(Nc2cc3c(cn2)NCCN(Cc2ccc4[nH]ccc4c2)C3)cc1	-15%[70.6 µM]	u	i	56µM*	-28%[87.6 µM]	u
COCCC1(NC(=O)NCc2ccc(C)cc2)CCN(S(C)(=O)=O)CC1	x	13%	x	-3%	-11%	-11%
Cn1nc(C(=O)N2CCCN(c3cc(-c4ccc(Cl)cc4)[nH]n3)CC2)c2ccccc21	-27%	-24%	i	40µM*	-10%	u
Cc1ccc(Nc2ccnc(N3CCN(C(=O)c4ccccc4Cl)CC3)n2)cc1	x	-5%	x	40µM*	-18%	u
Cc1ccc(S(=O)(=O)N2CCCC(Cn3c(C4CC4)nc4cccnc43)C2)cc1 (stereo unspecified)	u	-12%	i	u	0%	-20%
COc1cccc(-c2ccc(CN3CCCC3C(=O)N3CCN(c4ncccn4)CC3)cc2)c1 (stereo unspecified)	x	2%	x	u	13%	20µM*
CC(C)CC(=O)Nc1n[nH]c2c1CN(C(=O)C1CCN(C)CC1)C2(C)C	x	u	x	x	0.54µM*	x
CCCNC(=O)CCc1ccc2c(c1)CN(C(=O)NCC)CCO2	2%	5%[12.5 µM]	i	1%	31%	-12%
O=C1CCN(C(=O)COc2ccc(F)cc2)CCCC(c2nc(-c3cnccn3)no2)CCN1 (stereo unspecified)	-1%	1%	i	3%	-1%	-10%
SMILES	NPR1 antag	SNCA viab count	Luciferase inh	HEK293 tox	SNCA expr inh	NIH3T3 tox
COc1ccc2nc(C[C@@H]3C[C@@H](C(C)C)[C@H](CNCc4ccc(NC(C)=O)cc4)C=C3C)[nH]c2c1	-15%	1%	i	u	8%	40µM*
CCCN(C)c1nccnc1OC1CCN(C(=O)c2ccc(OC)nc2OC)C1 (stereo unspecified)	-21%	-15%	22µM*	u	181%	-8%
COc1ccccc1CNC(=O)C[C@@H]1c2nc(-c3cccnc3)sc2C[C@@H]2[C@](C)(CO)[C@H](O)CC[C@]21C	-10%	0%	i	u	-19%	79µM*
COc1ccc(-n2nc(C)c([C@@H]3C=C[C@@H](NC(=S)NCC(C)C)C3)c2C)cc1	28µM*	-26%[87.6 µM]	16µM*	28µM*	67%[87.6 µM]	u
COc1ccc(CCNC(=O)C2CCCN2C(=O)c2cccc(-c3cccnc3)c2)cc1 (stereo unspecified)	x	x	x	-25%	x	-11%
COC(=O)[C@@H]1Cc2nc[nH]c2CN1C(C)C	2%[70.6 µM]	1%[87.6 µM]	i	u	11%[87.6 µM]	71µM*
CCc1nc2c(c(-c3ccc(O)cc3)n1)CCN(Cc1cccc(C(F)(F)F)c1)CC2	u	3%	i	45µM*	0%	40µM*
COc1ccc(NC(=O)N[C@H]2CO[C@H]3[C@@H]2OC[C@@H]3n2nnnc2-c2ccc3c(c2)OCO3)cc1	0%	-6%	i	u	5%	u
Cn1nc(C(=O)NCc2cccnc2)c2c1CN(C(=O)CC1CCCCC1)C2	x	16%	x	-27%	6%	-29%
O=C(NC1CCN(Cc2cccc(-c3ccc(F)c(F)c3)c2)CC1)c1ccccc1Cl	x	3%	x	u	-1%	u
C=CCOC(=O)C1=C(C)N=C2SC=C(CC(=O)N3CCOCC3)N2C1c1ccc(C)cc1C (stereo unspecified)	u	9%	u	u	6%	-15%
O=C(c1ccc(C(F)(F)F)cc1)N1CCC2(C1)C(=O)N(c1ccccc1)c1ccccc12 (stereo unspecified)	x	-11%	x	u	-26%	u
COCCN1C(=O)c2ccccc2C(C(=O)Nc2nc3ccccc3[nH]2)C12CCCC2 (stereo unspecified)	5%	10%	i	5%	-18%	-4%
